# Shown is part of a subset that was picked to be rich in hits.
# PD-1 reversal: reversal of PD-1 mediated T-cell inhibition; primary human CD4 T cells, PD-L1 beads, CellTiter-Glo 96 h; activation, % (test concentration not listed); 29,000 tested, under 10 active; AID 2316; call rule not given here;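 further: 0% = median vehicle wells and 100% = positive control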
# STK33 kin inh: blocks human STK33 kinase activity; Q9BYT3; 27,000 compounds, 0.44% hits; ADP-Glo luminescence, MBP substrate; inhibition, % at 12.5 µM; in the data active means inhibition above about 20%; inconclusive means no clear call, values can overlap the other calls
# Target sequence (Q9BYT3 whole entry, looked up): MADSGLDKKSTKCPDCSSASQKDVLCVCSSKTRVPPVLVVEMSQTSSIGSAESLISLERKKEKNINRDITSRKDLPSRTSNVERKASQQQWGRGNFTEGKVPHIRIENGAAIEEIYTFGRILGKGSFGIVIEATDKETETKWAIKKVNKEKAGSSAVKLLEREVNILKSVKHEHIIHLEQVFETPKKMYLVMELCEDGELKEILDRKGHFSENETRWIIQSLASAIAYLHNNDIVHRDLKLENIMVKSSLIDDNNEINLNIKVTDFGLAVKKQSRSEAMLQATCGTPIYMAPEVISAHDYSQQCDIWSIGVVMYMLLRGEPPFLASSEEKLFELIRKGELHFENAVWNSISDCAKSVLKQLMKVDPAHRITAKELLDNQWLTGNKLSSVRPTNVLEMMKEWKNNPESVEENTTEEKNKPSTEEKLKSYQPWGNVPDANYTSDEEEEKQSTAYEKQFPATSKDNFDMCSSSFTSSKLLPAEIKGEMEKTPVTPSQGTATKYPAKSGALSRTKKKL
# NOMO-1 viab: STK33 inhibitor candidate reducing NOMO-1 cell viability | NOMO-1 AML viability, CellTiter-Glo luminescence, 72 h | inhibition, % (test concentration not listed) | 37,000 compounds, 7.5% hits; in the data active means inhibition above about 80%; inconclusive means no clear call, values can overlap the other calls
# Numbers without * were called inactive; ? = inconclusive; · = no result shown.
SMILES,PD-1 reversal,STK33 kin inh,NOMO-1 viab
COc1ccc(C(=O)Nc2ccc(C)c(C)c2)cc1,-1,·,23
Cc1ccc(C(=O)CC2(O)C(=O)N(Cc3cccc4ccccc34)c3ccccc32)cc1 (stereo not given),·,2,32
Cc1ccc(CN(C)C[C@H]2OCc3cn(nn3)CCCC(=O)N([C@H](C)CO)C[C@@H]2C)cc1,·,-2,·
C[C@@H]1CN([C@H](C)CO)C(=O)c2cc(NC(=O)Nc3ccc(C(F)(F)F)cc3)ccc2O[C@@H]1CN(C)Cc1ccc2c(c1)OCO2,0,·,49
Cc1ccc(C(=O)Nc2cccc(OC(=O)c3cc(S(=O)(=O)N4CCCCC4)ccc3Cl)c2)cc1,·,0,·
CC(C)Sc1nc(-c2cccs2)cc(C(F)(F)F)c1C#N,-1,1,-5
C[C@@H]1CN([C@H](C)CO)C(=O)Cc2cc(NC(=O)CCCCCC(=O)Nc3ccccc3N)ccc2O[C@H]1CN(C)Cc1ccc(Oc2ccccc2)cc1,2,·,125*
C[C@@H]1CN([C@@H](C)CO)C(=O)c2cc(NS(=O)(=O)c3ccc(F)cc3)ccc2O[C@H]1CN(C)Cc1ccc(Cl)c(Cl)c1,-2,·,?
CCOC(=O)CCS(=O)(=O)c1nc(-c2ccccc2)cc(C(F)(F)F)n1,-16,1,115*
COc1cc2c(c(OC)c1OC)-c1cc3c(cc1C[C@H]1C(=O)OC[C@@H]1C2)OCO3,-1,-7,106*
COc1c(S(=O)(=O)n2c(C)nc3ccccc32)ccc(Cl)c1Cl,0,4,26
C/C=C(/C)C(=O)OC1C(OC(C)=O)c2c(ccc3ccc(=O)oc23)OC1(C)C (stereo not given),1,0,18
COC(=O)c1cc(OC)c(OC)cc1NC(=O)COc1ccc2ccccc2c1Br,0,-3,-17
COc1ccc(NC(=O)Nc2ccc3c(c2)C(=O)N([C@@H](C)CO)C[C@H](C)[C@H](CN(C)Cc2ccncc2)O3)cc1,1,-6,103*
C[C@@H]1CN([C@@H](C)CO)C(=O)Cc2cc(NC(=O)Nc3ccccc3)ccc2O[C@@H]1CN(C)Cc1ccc(Cl)c(Cl)c1,-3,1,103*
c1ccc(-n2c(SCc3nc4ccccc4s3)nnc2-c2cccs2)cc1,-3,5,39
C[C@H](CO)N1C[C@H](C)[C@@H](CN(C)Cc2ccccc2)Oc2c(NC(=O)Nc3ccc(F)cc3)cccc2C1=O,-5,·,98*
COc1cc(OC)cc(-c2nc(N)c3c(C)c(-c4ccc(OC)c(OC)c4)sc3n2)c1,-7,·,115*
COc1cc2c(c(O)c1OC)C(=O)CC(c1ccc(O)cc1)O2 (stereo not given),0,10,20
C[C@H](CO)N1C[C@H](C)[C@@H](CN(C)CC2CC2)Oc2c(NS(=O)(=O)c3cn(C)cn3)cccc2C1=O,·,·,-2
CCc1ccc(OCC(=O)Nc2cccc3ncccc23)cc1,·,0,-15
C[C@@H]1CN([C@@H](C)CO)C(=O)c2cccc(NC(=O)CCCCCC(=O)Nc3ccccc3N)c2O[C@H]1CN(C)Cc1ccc(Cl)c(Cl)c1,-3,·,138*
CC(C)NC(=O)Nc1ccc2c(c1)C(=O)N([C@H](C)CO)C[C@H](C)[C@H](CN(C)Cc1ccc(Cl)c(Cl)c1)OCCCC[C@@H](C)O2,-6,2,101*
C[C@H]1CN([C@@H](C)CO)C(=O)Cc2cc(NC(=O)NC3CCCCC3)ccc2O[C@H]1CN(C)C(=O)Nc1ccc(C(F)(F)F)cc1,-2,3,9
c1coc(CNc2nc3ccccc3n2CCN2CCCCC2)c1,·,-3,4
SMILES,PD-1 reversal,STK33 kin inh,NOMO-1 viab
C[C@H](CO)N1C[C@H](C)[C@@H](CN(C)Cc2ccccc2)Oc2c(NC(=O)c3ccc(-c4nccs4)cc3)cccc2C1=O,-4,·,97*
C[C@@H]1CN([C@@H](C)CO)C(=O)c2cc(NC(=O)CCCN(C)C)ccc2O[C@@H]1CN(C)S(=O)(=O)c1cn(C)cn1,·,·,-8
C[C@@H]1CN([C@@H](C)CO)C(=O)c2cc(NC(=O)Nc3ccc(C(F)(F)F)cc3)ccc2O[C@H]1CN(C)Cc1ccc(Oc2ccccc2)cc1,-7,3,118*
CC(C)NC(=O)Nc1ccc2c(c1)C(=O)N([C@@H](C)CO)C[C@H](C)[C@H](CN(C)Cc1ccc(-c3ccccc3)cc1)O2,1,-2,9
C[C@@H]1CN([C@@H](C)CO)C(=O)Cc2cc(NC(=O)Nc3ccccc3)ccc2O[C@@H]1CN(C)Cc1ccc(-c2ccccc2)cc1,0,3,43
C[C@H]1CN([C@@H](C)CO)C(=O)c2cccc(NC(=O)Nc3ccc(F)cc3)c2O[C@@H]1CN(C)Cc1ccccc1,·,·,101*
Cc1[nH]c2ccccc2c1C(=O)CSc1nc2scc(-c3ccco3)c2c(=O)n1-c1ccccc1,-1,-1,22
CC(=O)O[C@@H]1[C@@H](OC(=O)/C=C/c2ccccc2)[C@@H](OC(=O)/C=C/c2ccccc2)[C@H](O[C@H]2[C@@H]3C=CO[C@@H](O[C@@H]4O[C@H](CO)[C@@H](O)[C@H](O)[C@H]4O)[C@@H]3[C@@]3(CO)O[C@@H]23)O[C@H]1C,1,-1,24
COc1ccc(-c2cc3cc(OC)c(OC)cc3c(Cc3ccccc3)n2)cc1,-1,·,35
C[C@H]1CN([C@@H](C)CO)C(=O)c2cccc(NS(=O)(=O)c3cccs3)c2O[C@H]1CN(C)S(=O)(=O)c1ccc(Cl)cc1,-1,·,24
Cc1ccc(-c2nc3cc(Cl)ccc3o2)cc1NC(=O)COc1ccc(Br)cc1,-1,6,36
COc1ccc(CN(C)C[C@@H]2OCCCC[C@@H](C)Oc3ccc(NC(=O)Nc4ccc(C(F)(F)F)cc4)cc3C(=O)N([C@H](C)CO)C[C@@H]2C)cc1,-5,3,113*
C[C@H]1CN([C@@H](C)CO)C(=O)c2cc(NS(=O)(=O)c3ccccc3)ccc2O[C@@H]1CN(C)Cc1ccc(Oc2ccccc2)cc1,-4,0,68
C[C@@H]1CN([C@H](C)CO)C(=O)c2cccc(NC(=O)Nc3cccc4ccccc34)c2O[C@@H]1CN(C)Cc1ccc(C(F)(F)F)cc1,-1,·,98*
COc1ccc(NC(=O)CN(C)S(=O)(=O)c2cc(Cl)ccc2Cl)cc1OC,·,0,2
O=C(N/N=C/c1ccc([N+](=O)[O-])o1)c1ccc(O)cc1,-7,7,140*
COc1ccc(C(=O)/C=C/Nc2ccc(C(F)(F)F)cc2)cc1,0,·,6
Cc1ccc(N(C(C)C(=O)Nc2ccccc2-c2ccccc2)S(C)(=O)=O)cc1 (stereo not given),-1,-6,-11
Cc1noc(C)c1NC(=O)N(C)C[C@H]1Oc2c(cccc2N(C)C)C(=O)N([C@@H](C)CO)C[C@@H]1C,·,·,-29
Cc1cc(=O)[nH]c(SCCOc2ccc(Br)cc2Cl)n1,0,-1,-10
O=C(Oc1ccc(N(Cc2cccs2)C2=NS(=O)(=O)c3ccccc32)cc1)c1ccccc1,1,·,35
NNC(=O)c1ccc(CSc2ccc(C(F)(F)F)cn2)o1,1,·,34

# Source: PubChem (Broad Institute)
